The list is not random: actives were taken first. Their share in the collection is about 3.9%.
NTR1 ag: agonists of human neurotensin receptor NTR1 | activation, % at 20 µM | actives 0.17% (n = 330,000) | P30989 | NTR1-U2OS beta-arrestin-GFP spot imaging, agonist mode;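 active = activation at or above 40% of the spot to cytoplasm intensity ratio, with at least 20 cells analyzed; inconclusive = wells under 20 cells, flagged as cytotoxic or low count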;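 note: 0% = DMSO without peptide and 100% = 100 nM NTR1 peptide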
Target sequence (P30989 whole entry, looked up): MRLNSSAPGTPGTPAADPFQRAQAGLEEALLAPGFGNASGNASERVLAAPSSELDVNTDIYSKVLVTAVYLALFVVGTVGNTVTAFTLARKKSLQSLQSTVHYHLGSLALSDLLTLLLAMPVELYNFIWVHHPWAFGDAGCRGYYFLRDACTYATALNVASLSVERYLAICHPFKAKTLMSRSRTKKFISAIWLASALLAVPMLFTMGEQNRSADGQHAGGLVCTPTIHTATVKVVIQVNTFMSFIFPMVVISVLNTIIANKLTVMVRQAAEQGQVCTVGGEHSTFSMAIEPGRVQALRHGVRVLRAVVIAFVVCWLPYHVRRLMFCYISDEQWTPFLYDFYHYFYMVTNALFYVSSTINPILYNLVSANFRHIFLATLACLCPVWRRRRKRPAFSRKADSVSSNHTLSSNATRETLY
ALR inh: human ALR oxidase inhibition via reduced H2O2. purified ALR, DTT oxidation, H2O2 HRP-luminol luminescence. inhibition, % (test concentration not listed). actives 3.8% (n = 290,000). AID 485317;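 active = mean replicate inhibition above about 79%, with every replicate also reaching it, limit read from the data; inconclusive = only one of the two criteria met; inactive = mean below limit and not every replicate reaching it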
SUMO HTRF inh: inhibitors of human SUMOylation (UBC9); HTRF SUMOylation assay, SAE1/SAE2 + UBC9, in vitro; inhibition, % at 35 µM; actives 0.36% (n = 290,000); AID 2006; in the data active = inhibition above about 50%, passing the limit was not always enough; inconclusive = no clear call, values can overlap the other calls
Target sequence (P63279 whole entry, looked up): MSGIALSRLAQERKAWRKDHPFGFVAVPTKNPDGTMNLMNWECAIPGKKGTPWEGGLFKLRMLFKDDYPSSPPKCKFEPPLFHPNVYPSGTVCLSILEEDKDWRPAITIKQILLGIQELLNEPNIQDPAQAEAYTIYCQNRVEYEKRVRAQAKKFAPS
Cardio protect: protects H9c2 cardiomyocytes from peroxide injury | H2O2 injury protection, ATPLite, 2 h | protection from H2O2 cell death, % at 20 µM | actives 0.63% (n = 360,000) | AID 588492;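 active = compounds giving at least 50% protection of heart cells from peroxide-induced death in the single-dose screen, raw or plate-pattern-corrected value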;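 note: 0% = DMSO wells with peroxide and 100% = DMSO wells without peroxide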
An asterisk follows results filed as active; ? = inconclusive; · = not tested or not shown.

SMILES | NTR1 ag | ALR inh | SUMO HTRF inh | Cardio protect
O=C(N/N=C/c1cccc(O)c1)c1cc(-c2ccc3c(c2)OCO3)n[nH]1 | -1 | 7 | 1 | 76*
COCCn1c(=O)[nH]c2cc(C(=O)NCC3CCCO3)ccc2c1=O (stereo not given) | 0 | -11 | -27 | 0
Cc1cc(NC(=O)COc2nnc(-c3ccccc3)c3ccccc23)no1 | 0 | -7 | 18 | 48*
CCOC(=O)c1cnc(SC)nc1Oc1cccc(NC(=O)c2cccc(Cl)c2Cl)c1 | 6 | -8 | 21 | 71*
N=C(N)SCCc1cccc(CCSC(=N)N)c1 | 1 | 98* | · | 12
Cn1cc(SCC(=O)Nc2ccc3c(c2)OCCO3)c2ccccc21 | 0 | 99* | -2 | 5
N#C/C(=C/c1cn(CC(=O)O)c2ccccc12)c1ccc(F)cc1 | -1 | 44 | 9 | -2
O=C(c1ccccc1)C(O)c1ccccc1 (stereo not given) | -1 | -13 | · | 5
Cc1ccc(-c2ccc(/C=C(\C#N)C(=O)Nc3cc(C)nn3-c3ccccc3)o2)cc1 | 12 | -6 | 13 | ·
CN(C)c1ccc(C(=S)N2CCCCC2)cc1 | 1 | -3 | -2 | -3
COc1ccccc1OCC(=O)NNc1c2ccccc2nc2ccccc12 | 11 | 99* | 7 | 0
C[C@@H]1CN([C@H](C)CO)C(=O)c2cc(Br)cnc2O[C@H]1CN(C)C(=O)c1ccccc1 | · | · | · | -2
COc1ccc(CN2C(=O)Cc3c2nc(N)c2c(N)nc(N4CCOCC4)c(C#N)c32)cc1 | 1 | -28 | 101* | 9
CC(=O)Nc1ccc(SCC(=O)Nc2oc(C)c3c(C)n[nH]c(=O)c23)cc1 | 0 | 99* | · | 3
Cc1ccc(S(=O)(=O)N(C)c2c(C)ccc(S(=O)(=O)N3CCN(C=O)CC3)c2C)cc1 | 2 | -4 | -1 | 0
Cc1cc(C)cc(Oc2nc3ccccn3c(=O)c2/C=C(\C#N)C(=O)NC2CCS(=O)(=O)C2)c1 (stereo not given) | 1 | 35 | 36 | 1
Cc1c(C(=O)Nc2ccc(S(=O)(=O)Nc3ncccn3)cc2)oc2ccccc12 | -1 | · | · | -8
Cc1ccc(S(=O)(=O)N2CN(Cc3ccco3)c3nc4ccccc4nc32)cc1 | 2 | 14 | 28 | -7
Oc1[nH]c2ccccc2c1C1=NCCCCC1 | 3 | 93* | 7 | -9
COc1cccc(CN2CCC(n3nccc3NC(=O)CCOc3ccccc3)CC2)c1 | 0 | 1 | -8 | 0
COc1ccc(/C=N/N2CCN(C)CC2)cc1O | 0 | 99* | -15 | -8
CCCCn1c(-c2nn(C)c(C)c2Cl)n[nH]c1=S | 0 | 48 | 11 | 1
Cn1ccc(=S)c2ccccc21 | 1 | -14 | 4 | 14
C=CCn1c(C)nnc1SCC(=O)Nc1nc(C)c(C(=O)N(C)C)s1 | 1 | -4 | 16 | 12
COC(=O)Cc1nnc(SCC(=O)Nc2ccccc2)c2ccccc12 | 0 | 98* | 0 | 6
SMILES | NTR1 ag | ALR inh | SUMO HTRF inh | Cardio protect
O=C(CN1C(=O)C2CC=CCC2C1=O)Nc1nc(-c2ccc(F)cc2)cs1 (stereo not given) | -2 | 1 | · | 58*
CCS(=O)(=O)CCSc1nc2ccccc2s1 | 0 | 99* | 10 | 3
CCC1(C)OC(=O)NN(c2ccc(C)cc2)C1(C)O (stereo not given) | -1 | 95* | 28 | -1
CCC(C)(C)C1CCc2c(sc(NC(=O)c3ccccc3C(=O)O)c2C#N)C1 (stereo not given) | 4 | 63 | · | -2
COc1ccc(/C(C)=N/Nc2nncc3ccccc23)cc1 | 0 | -6 | -3 | -14
Cc1nn(-c2ccccc2)c2[nH]c(=O)c(CNc3ccc(N4CCOCC4)cc3)cc12 | 1 | 97* | 7 | 11
Oc1ccccc1CNc1nc2ccccc2n1CCN1CCCCC1 | 0 | 96* | 10 | 0
COc1ccc(N2CCN(C(CNC(=O)C3CCCCC3)c3cccnc3)CC2)cc1 (stereo not given) | 0 | ? | -11 | 3
COc1ccc(N(C)C(=O)c2cc3c(s2)-c2ccccc2S(=O)(=O)C3)cc1 | 0 | -5 | 13 | -3
O=S(=O)(/N=S1/CC=CCN1S(=O)(=O)c1ccccc1)c1ccccc1 (stereo not given) | 0 | 99* | 20 | 8
S=C(Nc1ccc(N2CCOCC2)cc1)Nc1ccc2nc(-c3ccco3)c(-c3ccco3)nc2c1 | 1 | 17 | ? | 56*
COc1ccccc1N(C(=O)c1snc(C(N)=O)c1N)C(C(=O)NCc1ccccc1)c1ccc(O)cc1 (stereo not given) | 1 | · | 4 | 2
NS(=O)(=O)c1ccc(N2N=C(c3ccccc3)CC2c2ccccc2)cc1 (stereo not given) | 12 | -12 | 30 | -5
Cn1c(N)c(C#N)c2c(c1=S)COC(C)(C)C2 | -1 | 40 | 13 | -3
O=C(CSc1nc2ccccc2c(=O)[nH]1)N1CCOCC1 | -1 | -6 | 7 | 67*
CC(C)(C)N(NC(=O)Nc1ccccc1)C(=O)c1ccccc1Cl | -1 | -4 | 5 | 1
O=C(CN1C2=NCCN2c2ccccc21)C12CC3CC(CC(C3)C1)C2 | 1 | 98* | 8 | -10
CC(=O)c1cccc(NC(=S)Nc2cccc3ccccc23)c1 | 2 | -27 | 95 | -4
CC(C)c1ccc(NC2(C#N)C(=O)Nc3ccccc32)cc1 (stereo not given) | 2 | 8 | -9 | -6
CCN(CC)CCCNC(=O)c1cc(-c2ccc(Cl)c(Cl)c2)on1 | 0 | 7 | -2 | 7
COc1cc(/C=N/NC(=O)C2COc3ccccc3O2)ccc1O (stereo not given) | 0 | 99* | 22 | 13
O=C(CSc1nnc(CNC(=O)c2cccs2)o1)Nc1cccc(Cl)c1 | -1 | 98* | -10 | -9
N#CNC(=Nc1cccc(F)c1)SCc1ccccc1 | 5 | -4 | 8 | -16
O=C(c1cc2ccccc2oc1=O)N1CCSC1c1ccco1 (stereo not given) | -2 | 0 | 21 | 1
O=C(NN1C(=O)/C(=C/C=C/c2ccco2)SC1=S)c1ccccc1O | 2 | 69 | 79* | 2
SMILES | NTR1 ag | ALR inh | SUMO HTRF inh | Cardio protect
COCCNC(=S)N(CCc1c(C)[nH]c2ccccc12)Cc1ccco1 | 3 | 87* | -24 | 6
O=C(CCl)NCc1cc(-c2ccc(Cl)cc2)no1 | 1 | 97* | 4 | -12
COc1ccc(/C=N\NC(=O)C2COc3ccccc3O2)cc1O (stereo not given) | -1 | 99* | 6 | 24
Cc1ccc(O)c(CNc2nc3ccccc3n2C(C)C)c1 | 0 | 98* | -7 | -4
S=c1[nH]nc(CSc2nc3ccccc3s2)o1 | 0 | 99* | -1 | 20
C=CCc1cccc(/C=N/NC(=O)CCC(=O)Nc2ccc(F)cc2)c1O | 0 | 5 | 18 | 57*
CCc1noc(C)c1C(=O)OC(C)C(=O)c1c(C)[nH]c2ccccc12 (stereo not given) | 0 | 3 | · | 1
N#C/C(=C\c1ccc(C#N)cc1)C(=O)N1CCCC1 | 2 | 22 | 8 | 10
Oc1ccc(N2CCN(c3ncnc4sc5c(c34)CCC5)CC2)cc1 | 4 | 99* | 36 | -4
Cc1ccc(C2CC(c3cccs3)=NN2C(=O)CSc2nc(=O)n3ccc(C)cc3n2)cc1 (stereo not given) | 7 | · | · | 4
COc1cccc(/C=C2\Oc3cc(OC(=O)N4CCOCC4)ccc3C2=O)c1 | 2 | 1 | 6 | 1
O=C1c2c(O)cc(O)cc2O[C@H](c2ccc(O)c(O)c2)[C@@H]1O | 2 | 99* | 5 | ·
Cc1ccc(-c2nc(CS(=O)(=O)CC(=O)N3CCCCCC3)c(C)o2)cc1 | 1 | 95* | 20 | -12
CCCCn1c(NCc2ccc(N(C)C)cc2)nc2ccccc21 | 5 | 88* | 16 | -6
CCOc1cc(/C=N\NC(=O)c2c(C)nc3ccccn23)ccc1O | 0 | 89* | 4 | 7

High-throughput results (PubChem BioAssay)
